The whole screen tested about 4,100 compounds, of which about 1,600 (39%) were called active. About 25% were inconclusive and are not listed. The list shows a part of the results. Unmarked numbers belong to inactive results. Calls come from the whole dose curve; as a rule, active = well fitted inhibition curve with a large enough effect; inconclusive = small, poorly fitted or top-dose-only effect; inactive = no such curve, though single readings can be large or run the other way.
Experiment: qHTS Validation assay for Inhibitors of Plasmodium falciparum Dd2 growth in vitro; note: nearly all actives have a fitted effect of over 70% in size
Conditions: P. falciparum Dd2 in RBCs, SYBR Green growth, 72 h; series mostly up to 28.7 µM; activity change, negative = inhibition: at the top concentration
Outline: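 P. falciparum Dd2-infected red blood cells (2.5% hematocrit, 0.3% parasitemia) grown 72 h at 37 °C under 5% O2 with compounds in a titration, 29 uM to 0.5 nM final. Growth read as SYBR Green-1 fluorescence after ~16 h lysis; artesunate 300 nM as positive control.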
% is set by controls: 0 for no effect and ±100 for the full control effect; potency is the fitted concentration of half-maximal effect.

| Compound | Potency | activity change, negative = inhibition [%] |
| --- | --- | --- |
| Cc1cnc(C(=O)Nc2cccc3cccnc23)cn1 | 2.66 µM (active) |  |
| Cc1cc(Nc2ccc(C)c(C)c2)n2nc(C)nc2n1 | 4.73 µM (active) |  |
| O=C(Nc1ccccc1C(F)(F)F)c1cc(-c2ccccc2O)on1 | 2.99 µM (active) |  |
| O=C(CCc1nc2ccccc2s1)N1CCC(c2nc(C3CCOCC3)no2)CC1 |  | -6.71 |
| Cc1nn2c(c1-c1ccccc1Oc1ccccc1)N(Cc1ccccc1O)CCC2 | 4.85 µM (active) |  |
| COc1cccc(C(=O)N2CCC(N3C[C@H](O)C[C@H]3C(=O)N3CC=C(c4ccccc4)CC3)CC2)c1 | 9.44 µM (active) |  |
| O=C1c2ccccc2C(=O)c2[nH]c(=O)[nH]c21 | 5.96 µM (active) |  |
| COCCOC1CCOC2(CCN(C(=O)c3ccco3)CC2)C1 (stereo unspecified) |  | -41.3 |
| Cc1ccc(NC(=O)c2ccc(NCCCN3CCC(C)CC3)c([N+](=O)[O-])c2)cc1F | 6.68 µM (active) |  |
| COc1ccccc1CNC[C@@H]1C=C(C)[C@H](Cc2nc3c(C)cccc3[nH]2)C[C@H]1C(C)C | 9.68 µM (active) |  |
| Oc1ccc(CN2CC(CNc3ccccc3)C3(C2)CN(c2ccccc2)C3)cc1 (stereo unspecified) | 0.611 µM (active) |  |
| Cc1[nH]c2c(C)cccc2c(=O)c1Br | 5.31 µM (active) |  |
| O=C(c1cccs1)c1cn(CCOc2ccc(Cl)cc2)c2ccccc12 | 5.96 µM (active) |  |
| Cc1ccc(NC(=O)c2cc(-c3ccc[nH]3)n[nH]2)cc1C |  | -25.4 |
| CCCn1ccc2sc(C)c(C(=O)O)c2c1=O |  | 8.71 |
| CCCCC(=O)NC(c1cccc([N+](=O)[O-])c1)c1c(OC(C)=O)ccc2ccccc12 (stereo unspecified) | 3.76 µM (active) |  |
| CCN(CC)S(=O)(=O)c1ccc(NC(=O)CCc2c(C)nc3cc(-c4ccc(Cl)cc4)nn3c2C)cc1 | 4.73 µM (active) |  |
| CCC(=O)N1c2ccccc2CC1C(=O)NCCc1ccccc1OC (stereo unspecified) |  | -37.3 |
| O=C(N[C@@H]1CN(c2ncccn2)C[C@H]1CO)c1cc2ccccc2[nH]1 |  | 13 |
| c1ccc(COc2cncc(-c3cccnc3)c2)cc1 |  | 1.56 |
| CC(C(=O)NC1CCCC1)N1CCN(S(=O)(=O)c2ccc(C(C)(C)C)cc2)CC1 (stereo unspecified) | 8.41 µM (active) |  |
| Brc1c(C[n+]2ccccc2)nc2ccccn12 |  | -12.1 |
| CC(C)CCN1CCC2(CC1)CC(=O)N(c1ccccc1)c1ccccc1O2 |  | -9.65 |

| Compound | Potency | activity change, negative = inhibition [%] |
| --- | --- | --- |
| CCc1noc(-c2cn(C3CCN(C(=O)Cc4cccc(OC)c4)CC3)nn2)n1 |  | -1.95 |
| Oc1cc(Cc2ccccc2)cnc1CN1CCCCC1 | 0.944 µM (active) |  |
| O=C(Nc1ccccc1)c1cnc(N2CCCCC2)c2ccccc12 |  | 6.64 |
| COc1ccc(C2=C(C(C)=O)Sc3nnc(-c4ccc(Cl)cc4)n3N2C(C)=O)cc1OC | 3.76 µM (active) |  |
| CCOc1ccc(N2C(N)=NC(N)=NC2(C)C)cc1 |  | 47.6 |
| O=C(NC1CCN(c2cc(-c3ccc(Cl)cc3)[nH]n2)C1)c1ccccc1 (stereo unspecified) |  | 8.13 |
| N#Cc1cccc(-c2cn3c(n2)N(C(=O)CC2CCCC2)CCC3)c1 |  | -24.1 |
| Cc1cccc(C(=O)N2CCc3cc(CNC(=O)c4ccc(Br)o4)ccc32)c1 | 9.44 µM (active) |  |
| O=C(Nc1ccccc1O)c1ccc(NC(=O)C2CC2)cc1 | 4.73 µM (active) |  |
| COCCO[C@H]1C(=O)N(C2CCN(C(=O)COc3ccccc3)CC2)[C@H]1c1ccncc1 |  | 9.04 |
| CCc1cc(CN(C)C(=O)c2cc(COc3ccccc3F)[nH]n2)on1 |  | 29.2 |
| COc1cccc(CN(C)C(=O)CCc2nnc(-c3ccsc3)o2)c1 |  | 23.3 |
| CCCNC(=O)N1CCCCCNC(=O)CC1c1ccccc1 (stereo unspecified) |  | 3.59 |
| O=C(CCc1ccccc1)N1CCc2c(nc(-c3ccc(F)cc3)[nH]c2=O)C1 |  | 3.77 |
| CCn1cc(CN2CCCC(c3nc(C(C)C)no3)CCNC(=O)CC2)cn1 (stereo unspecified) |  | 15.1 |
| CNC(=O)[C@@H]1CN(C(=O)c2c[nH]c3ccccc23)C[C@H]1COC |  | -9.93 |
| Cc1cccc(OCC2(CNCc3cccnc3)C[C@@H](O)[C@@H](O)C2)n1 (stereo partly specified) |  | 26.5 |
| COc1cccc(CC(=O)N2CCCC(CN3CCCC3)CC2)c1 (stereo unspecified) | 15 µM (active) |  |
| N#Cc1ccc(CN2CC[C@@H]3C(=O)NCCCCCCN(Cc4ccncc4)[C@@H]3C2)cc1 | 10.6 µM (active) |  |
| CCOC(=O)c1c(CN(CC)CC)n(C)c2cc(Br)c(O)cc12 | 9.44 µM (active) |  |
| CCn1c(=N)n(CC(O)c2cccs2)c2ccccc21 (stereo unspecified) |  | -26.2 |
| COc1ccccc1-c1nnc(C2CCN(C(=O)c3ccc(Cl)cc3)CC2)o1 |  | 45 |
| CCn1cc(C(=O)N2CCN(c3ccc(OC)cc3)CC2)c(=O)c2cc(S(=O)(=O)N3CCOCC3)ccc21 |  | 32.5 |

Reference: PubChem BioAssay AID1347416 (National Center for Advancing Translational Sciences (NCATS), 2020)
